Screens deposited in PubChem by National Center for Advancing Translational Sciences (NCATS).
HP1b binding inh: HP1-beta chromodomain-methylated histone interaction inhibition | P83916 | AlphaScreen HP1-beta / biotin-H3K9me3 peptide binding | Potency, µM (titrated, usually from 114 µM), actives largely listed as inhibitors | 0.56% of 390,000 active | AID 540317; further: nearly all actives have a fitted effect of over 70% in size
Target sequence (P83916 whole entry, looked up): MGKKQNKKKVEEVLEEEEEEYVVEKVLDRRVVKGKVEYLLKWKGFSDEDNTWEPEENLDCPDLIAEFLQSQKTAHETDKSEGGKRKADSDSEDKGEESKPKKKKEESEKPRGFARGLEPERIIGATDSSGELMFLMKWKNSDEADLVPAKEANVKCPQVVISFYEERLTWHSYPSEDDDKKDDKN
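AlphaScreen: HP1-beta (50 nM) preformed 30 min with biotin-H3(1-18)K9me3 peptide (50 nM) in PBS pH 7.4, 0.01% Tween-20. Compound added for 30 min at RT, then streptavidin donor/nickel chelate acceptor beads (10 ug/mL) for 30 min.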
BAZ2B block: BAZ2B (human) inhibition. Q9UIF8. AlphaScreen BAZ2B-H3K14Ac peptide displacement. Potency, µM (top dose mostly 114 µM), actives largely listed as inhibitors. 4.4% of 360,000 active; further: nearly all actives have a fitted effect of over 60% in size
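BAZ2B 50 nM plus b-H3(5-23)K14Ac 50 nM, PBS pH 7.4/0.01% Tween-20, 30 min RT; compound added (max 110 uM), 30 min RT; streptavidin donor/Ni-chelate acceptor beads 10 ug/mL final, 20 min dark; AlphaScreen read.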
JMJD2A Tudor: blocks the human JMJD2A Tudor domain. 4.4% of 390,000 active. AlphaScreen JMJD2A-Tudor / H3K4me3 peptide binding. O75164. Potency, µM (top dose mostly 114 µM), most hits filed as inhibitors. AID 504339; further: nearly all actives have a fitted effect of over 50% in size
PI5P4Ka inh: blocks human PI5P4K alpha kinase activity; AID 652105; 1.2% of 330,000 active; max response, %; PI5P4Kalpha enzyme, ADP-Glo luminescence, 60 min; stronger effect = lower value; P48426; active means max response of -50% or lower; inconclusive means between -30% and -50%; inactive means -30% or higher; further: value at the top dose of about 77 µM
Target sequence (P48426 whole entry, looked up): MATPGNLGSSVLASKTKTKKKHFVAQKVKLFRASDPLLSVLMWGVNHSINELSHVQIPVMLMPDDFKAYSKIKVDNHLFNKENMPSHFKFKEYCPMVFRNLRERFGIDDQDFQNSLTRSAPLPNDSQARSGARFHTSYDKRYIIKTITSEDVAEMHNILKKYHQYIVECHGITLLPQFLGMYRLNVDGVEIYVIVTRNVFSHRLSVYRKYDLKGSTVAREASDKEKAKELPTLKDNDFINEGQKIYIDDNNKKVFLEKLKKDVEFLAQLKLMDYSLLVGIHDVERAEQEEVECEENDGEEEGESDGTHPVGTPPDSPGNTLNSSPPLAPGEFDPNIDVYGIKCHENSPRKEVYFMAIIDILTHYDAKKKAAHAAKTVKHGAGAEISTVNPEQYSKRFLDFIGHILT
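qHTS, 1536-well: enzyme/substrate mix, compound by pin tool, 5 microM ATP final; RT 60 min; ADP-Glo reagents 1 (45 min) then 2 (30 min); luminescence.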
G9a inh: G9a (human) methyltransferase inhibition; Q96KQ7; G9a H3K9 monomethylation, AlphaScreen, 2 h; Potency, µM (titrated, usually from 102 µM), actives largely listed as inhibitors; 8.8% of 350,000 active; further: nearly all actives have a fitted effect of over 75% in size
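Step 1: enzyme (final 20 nM) with compound, 15 min RT. Step 2: substrate peptide 500 nM and SAM 20 uM, 2 h RT. Step 3: anti-H3K9me1 antibody and AlphaScreen beads, 10 min, then plate read.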
PLK1 PBD block: PLK1 (human) polo-box domain binding inhibition; Plk1 PBD binding of FITC phosphopeptide, fluorescence polarization; P53350; Potency, µM, hits mostly inhibitors; 2.8% of 360,000 active; further: series mostly up to about 57 µM; nearly all actives have a fitted effect of over 65% in size
A number is an active result; ! = not active in a repeat; [ ] = dose if it differs, or a comment. Sampled rows, rich in hits. Any-hit rate of the full collection: about 12%. Unless noted, the call rests on the fitted dose curve; in most records, active means well fitted curve in the direction sought with a large enough effect; inconclusive means small, poorly fitted or top-dose-only effect, or another doubt; inactive means no such curve, though single readings can be large; an effect the other way counts as inactive or inconclusive.

For Nc1nc(Nc2cccc(Cl)c2)sc1C(=O)c1ccc(F)cc1 the results were HP1b binding inh inactive, BAZ2B block inactive, JMJD2A Tudor inconclusive and G9a inh inactive.
Cc1ccc(NC(=O)CN2C(=O)S/C(=C/c3ccc(-c4cc(C(=O)O)ccc4C)o3)C2=O)cc1C was read as HP1b binding inh inactive, BAZ2B block 11µM, JMJD2A Tudor 11µM, G9a inh 3.5µM and PLK1 PBD block inconclusive.
O=C(/C=C/c1ccco1)NCC1(c2ccccc2)CCCC1 was read as HP1b binding inh inactive, BAZ2B block inactive, JMJD2A Tudor inactive, PI5P4Ka inh inactive, G9a inh 11.2µM and PLK1 PBD block inactive.
`Cc1ccc(C(C)(C)C)cc1S(=O)(=O)Nc1cccc(S(=O)(=O)NC2=NCCC2)c1` gave HP1b binding inh inactive, BAZ2B block inactive, JMJD2A Tudor inactive, PI5P4Ka inh inactive, G9a inh inactive and PLK1 PBD block inactive.
Screening CCOc1ccccc1-c1nnc(SCC(=O)NC2CC3CCC2C3)n1CC (centres undefined) returned HP1b binding inh inactive, BAZ2B block inactive, JMJD2A Tudor inactive, PI5P4Ka inh inactive, G9a inh 44.7µM and PLK1 PBD block inactive.
`Cc1ccc(S(=O)(=O)CCC(=O)OCc2nnc(-c3ccccc3)o2)cc1` gave HP1b binding inh inactive, JMJD2A Tudor inactive, PI5P4Ka inh inactive and PLK1 PBD block inactive.
For CCc1ccccc1NC(=O)Cn1nnc(C(=O)NCc2ccco2)c1N the results were HP1b binding inh inactive, JMJD2A Tudor inactive and G9a inh inactive.
`CC(C)C(NC(=O)OCc1ccccc1)C(=O)N1CCOCCOCCOCC1` (centres undefined) gave HP1b binding inh inactive, BAZ2B block inactive, JMJD2A Tudor inactive, PI5P4Ka inh inactive, G9a inh inactive and PLK1 PBD block inactive.
`COc1cccc(CNS(=O)(=O)c2ccc3c(c2)N(C(C)=O)CCO3)c1` gave HP1b binding inh inactive, BAZ2B block inactive, JMJD2A Tudor inactive, PI5P4Ka inh inactive, G9a inh inconclusive and PLK1 PBD block inactive.
Screening NC(Cc1ccc(Cl)cc1)C(=O)O (centres undefined) returned G9a inh 9.47µM!.
`Cc1cc(C)cc(NC(=O)CCS(=O)(=O)c2ccc3c(c2)oc(=O)n3C)c1` gave HP1b binding inh inactive, BAZ2B block inactive, JMJD2A Tudor inactive and G9a inh inactive.
Screening S=c1[nH]nc(-c2ccccn2)n1/N=C/c1c(Cl)cccc1Cl returned HP1b binding inh inactive, BAZ2B block 22µM, JMJD2A Tudor 3.5µM, PI5P4Ka inh inactive, G9a inh 1.8µM and PLK1 PBD block inactive.
`Cc1ccccc1C(OCC(O)CN1CCC(C(N)=O)CC1)c1ccccc1` (centres undefined) gave HP1b binding inh inactive, BAZ2B block inactive, JMJD2A Tudor inactive, PI5P4Ka inh inactive, G9a inh inactive and PLK1 PBD block inactive.
For COCCNC(=O)C1(C)CCCN(CCSc2ccccc2)C1 (centres undefined) the results were PI5P4Ka inh inactive and PLK1 PBD block inactive.
For CCCC1=NN(c2ccc([N+](=O)[O-])cc2)C(=O)/C1=C/N(C)C the results were HP1b binding inh inactive, BAZ2B block inactive, JMJD2A Tudor inactive, PI5P4Ka inh inactive, G9a inh inactive and PLK1 PBD block inactive.
O=C1NC(=Nc2ccc(F)cc2)CS1 was read as HP1b binding inh inactive, BAZ2B block inactive, JMJD2A Tudor inactive, PI5P4Ka inh inactive, G9a inh 32µM and PLK1 PBD block inconclusive.
Screening CC(C)Cn1c(=O)c2ccccc2n2c(CCC(=O)N3CCN(c4ccccc4)CC3)nnc12 returned HP1b binding inh inactive, BAZ2B block inactive, JMJD2A Tudor inactive and G9a inh inactive.
O=C1C(=C2CCCCC2)SC(=S)N1Cc1ccco1 was read as HP1b binding inh inactive, BAZ2B block inconclusive, JMJD2A Tudor 56µM, PI5P4Ka inh inactive, G9a inh 35µM and PLK1 PBD block 21µM.
Screening CCCCCCn1c(=O)[nH]c2nc3cc(N)ccc3nc2c1=O returned HP1b binding inh inactive, BAZ2B block inactive, JMJD2A Tudor inactive, PI5P4Ka inh inconclusive, G9a inh 40µM and PLK1 PBD block inconclusive.
For OC(CNCc1ccc(Cl)cc1)COc1ccccc1 (centres undefined) the results were HP1b binding inh inconclusive, BAZ2B block 56.2µM, JMJD2A Tudor 20µM, PI5P4Ka inh inactive, G9a inh inactive and PLK1 PBD block inactive.
For Cc1ccc(S(=O)(=O)CCC(=O)c2ccc(O)cc2O)cc1 the results were HP1b binding inh inactive, BAZ2B block inactive, JMJD2A Tudor inactive, PI5P4Ka inh inactive, G9a inh 40µM and PLK1 PBD block inconclusive.
Nc1nc(N)c2[nH]c(=S)[nH]c2n1 was read as HP1b binding inh inconclusive, JMJD2A Tudor 3.55µM, PI5P4Ka inh -51.7 and PLK1 PBD block 23.8µM.
`CCN(CC)CCN(C(=O)c1cc2ccccc2cc1OC)c1nc2ccc(F)cc2s1` gave HP1b binding inh inactive, BAZ2B block inconclusive, JMJD2A Tudor 31.6µM, PI5P4Ka inh inactive, G9a inh 39.8µM and PLK1 PBD block inactive.
`CN1CCN(NS(=O)(=O)c2ccc(Cl)s2)CC1` gave HP1b binding inh inactive, BAZ2B block inactive, JMJD2A Tudor inactive, PI5P4Ka inh inactive, G9a inh 1.58µM and PLK1 PBD block 8.44µM.
For COc1cc(/C=C2/SC(=S)N(CC3CCCO3)C2=O)ccc1O (centres undefined) the results were HP1b binding inh 45µM, BAZ2B block 45µM, JMJD2A Tudor inconclusive, PI5P4Ka inh inactive, G9a inh 28µM and PLK1 PBD block inactive.
N#C/C(=C/c1ccco1)c1nc2ccccc2s1 was read as HP1b binding inh inactive, BAZ2B block inactive, JMJD2A Tudor inactive, PI5P4Ka inh inactive, G9a inh inconclusive and PLK1 PBD block inactive.
O=C(Cc1ccc(F)cc1)N/N=C/c1ccccn1 was read as HP1b binding inh inactive, BAZ2B block inconclusive, JMJD2A Tudor inactive, PI5P4Ka inh inactive, G9a inh 4µM and PLK1 PBD block inactive.
COc1ccc(N(C(=O)c2cccnc2)S(=O)(=O)c2cc(OC)ccc2OC)cc1 was read as HP1b binding inh inactive, BAZ2B block inactive, JMJD2A Tudor inactive, PI5P4Ka inh inactive, G9a inh inactive and PLK1 PBD block inactive.
Screening CCN(CC)Cc1c(C(=O)N/N=C(\C)c2ccncc2)nnn1-c1nonc1N returned HP1b binding inh inactive, BAZ2B block inactive, JMJD2A Tudor inactive, PI5P4Ka inh inactive, G9a inh inactive and PLK1 PBD block inactive.
